GoLoco inh red – qHTS Assay for Inhibitors of RGS12 GoLoco Motif Activity (Red Fluorophore) | Potency, µM (titrated, usually from 61.6 µM), actives largely listed as inhibitors | Gai1:RGS12 GoLoco peptide FP, rhodamine, 10 min | hit rate 0.44% among 230,000; active = well fitted inhibition curve with a large enough effect, not every such curve was filed as active; inactive = no such curve, though single readings can be large or run the other way; note: nearly all actives have a fitted effect of over 30% in size
ALDH1A1 inh-1 – qHTS Assay for Inhibitors of Aldehyde Dehydrogenase 1 (ALDH1A1); Aldehyde dehydrogenase 1A1 (Homo sapiens), P00352; Purified ALDH1A1, NADH fluorescence, propionaldehyde substrate; Potency, µM (highest dose often 75.3 µM), actives largely listed as inhibitors; hit rate 7.3% among 220,000; active = well fitted inhibition curve with a large enough effect, not every such curve was filed as active; inconclusive = small, poorly fitted or top-dose-only effect, or another doubt; inactive = no such curve, though single readings can be large or run the other way
Target sequence (P00352 whole entry, looked up): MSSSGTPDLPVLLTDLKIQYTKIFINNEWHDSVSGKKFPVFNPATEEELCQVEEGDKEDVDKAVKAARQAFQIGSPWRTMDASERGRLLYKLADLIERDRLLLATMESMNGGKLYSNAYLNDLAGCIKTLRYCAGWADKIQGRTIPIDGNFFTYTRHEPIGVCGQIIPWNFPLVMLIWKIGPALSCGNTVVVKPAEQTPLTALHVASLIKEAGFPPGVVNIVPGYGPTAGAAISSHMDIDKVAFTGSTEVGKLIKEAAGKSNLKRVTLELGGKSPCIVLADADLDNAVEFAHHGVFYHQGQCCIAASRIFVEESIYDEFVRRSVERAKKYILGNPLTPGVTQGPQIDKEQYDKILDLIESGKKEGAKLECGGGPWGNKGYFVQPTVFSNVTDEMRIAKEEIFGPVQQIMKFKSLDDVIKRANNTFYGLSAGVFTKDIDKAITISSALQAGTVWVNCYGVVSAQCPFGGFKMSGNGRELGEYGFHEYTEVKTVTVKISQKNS
HttQ103 aggreg – qHTS Multiplex Assay to Identify Dual Action Probes in a Cell Model of Huntington: Aggregate Formation (GFP). PC12 HttQ103-GFP aggregates, Acumen cytometry, 40 h. Potency, µM (top dose mostly 46.1 µM), most hits filed as inhibitors. hit rate 1.1% among 220,000; active = well fitted curve in the direction sought with a large enough effect; inconclusive = small, poorly fitted or top-dose-only effect, or another doubt; inactive = no such curve, though single readings can be large; an effect the other way counts as inactive or inconclusive; note: nearly all actives have a fitted effect of over 60% in size
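Steps: seed 1500 PC12 HTTQ103-GFP cells/well; add tebufenozide, 100 nM final; add compound titration; add ATPLite reagent; quantify GFP aggregates by laser scanning cytometry.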
HTT ATP protect – qHTS Multiplex Assay to Identify Dual Action Probes in a Cell Model of Huntington: Cytoprotection (ATP); AID 1471, 2008; Potency, µM (doses to about 56.4 µM), usual class: activators; hit rate 0.14% among 230,000; PC12 HTT-Q103 induced, cytoprotection, ATP luminescence, 40 h; active = well fitted curve in the direction sought with a large enough effect; inconclusive = small, poorly fitted or top-dose-only effect, or another doubt; inactive = no such curve, though single readings can be large; an effect the other way counts as inactive or inconclusive; note: nearly all actives have a fitted effect of over 45% in size
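PC12 cells with ecdysone-inducible HTT exon 1 Q103-GFP, induced with 100 nM tebufenozide and co-treated with library compounds in a dose series (1536-well, 1500 cells/well). Cytoprotection read as ATP content by ATPlite luminescence.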
PNC assembly inh – High Content Assay for Compounds that inhibit the Assembly of the Perinucleolar Compartment | activity change (PNC), negative = inhibition, % at 10 µM | AID 2417, 2010 | PC3M PTB-GFP, PNC prevalence imaging, 16 h; hits give low values | hit rate 3.1% among 140,000;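 active = readout at or below -70, meaning at least 70% loss of cells showing the perinucleolar compartment, a nuclear body marking cancer cells; inconclusive = readout between -30 and a set limit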
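PC3M cells stably expressing PTB-GFP, 750–1000 cells/well, treated 16 h at 37 °C with compound (23 nl of library stock), in duplicate. After paraformaldehyde fixation and Hoechst stain, imaged at 20x; PNC prevalence scored by image analysis.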
HPGD inh – qHTS Assay for Inhibitors of HPGD (15-Hydroxyprostaglandin Dehydrogenase); purified HPGD, NADH fluorescence kinetic, PGE2 substrate; Potency, µM, actives largely listed as inhibitors; hit rate 4.3% among 150,000; active = well fitted inhibition curve with a large enough effect, not every such curve was filed as active; inconclusive = small, poorly fitted or top-dose-only effect, or another doubt; inactive = no such curve, though single readings can be large or run the other way
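20 nM HPGD preincubated 15 min at room temperature with compound in 50 mM Tris-HCl pH 8, 0.01% Tween 20. Started with 1 mM NAD+ and 30 uM prostaglandin E2; NADH fluorescence (360/450 nm) read 5 times over 30-s intervals, last minus first.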
HPGD inh conf – Confirmation qHTS Assay for Inhibitors of HPGD (15-Hydroxyprostaglandin Dehydrogenase) | shares compounds with HPGD inh | recombinant HPGD, NADH fluorescence, PGE2 substrate | Potency, µM (highest dose often 57.1 µM), actives largely listed as inhibitors | hit rate 90% among 90
ALDH1A1 inh-2 – Inhibitors of Aldehyde Dehydrogenase 1 (ALDH1A1): Followup Confirmation and Counterscreen. hit rate 90% among 90. purified ALDH1A1, NADH fluorescence, propionaldehyde/NAD+. shares compounds with ALDH1A1 inh-1. AID 493210, 2011. Potency, µM (highest dose often 57.1 µM), usual class: inhibitors
Large screens that a line does not name were inactive (follow-up assays come after a bar, where shown). Only some compounds are listed: those with a hit (about 11% of all), similar ones and a draw of the others. Unless noted, calls come from the whole dose curve.

Cc1ccc(CCNC(=O)C2CCC(CNc3c(N4CCC(C)CC4)c(=O)c3=O)CC2)cc1 (stereo not drawn)	HPGD inh inconclusive (no result: HTT ATP protect) | HPGD inh conf 14µM
COc1ccc(-c2cc(=O)c3c(O)c(OC)c(OC)c(OC)c3o2)cc1	ALDH1A1 inh-1 0.11µM (no result: HttQ103 aggreg, HTT ATP protect, PNC assembly inh) | ALDH1A1 inh-2 0.63µM
Cc1ccccc1S(=O)(=O)N(CC(O)CN1C(=O)NC(C)(C)C1=O)c1ccccc1 (stereo not drawn)	none (no result: ALDH1A1 inh-1, PNC assembly inh, HPGD inh)
Cc1cccc(CC(=O)Nc2cc(C)c3c(=O)oc4ccccc4c3n2)c1	none
O=C(c1ccc(-n2c(=O)c(=O)[nH]c3ccccc32)cc1)N1CCCN(Cc2ccccc2)CC1	ALDH1A1 inh-1 inconclusive (no result: GoLoco inh red, HttQ103 aggreg, HTT ATP protect, PNC assembly inh)
COc1ccc(C(C(=O)NCC2CCCO2)N(C(=O)CNC(=O)c2cccs2)c2ccc(C(C)=O)cc2)cc1OC (stereo not drawn)	none (no result: HttQ103 aggreg, HTT ATP protect, PNC assembly inh, HPGD inh)
COc1ccccc1NC(=O)c1sc2nc(Cc3ccccc3)cc(C(F)(F)F)c2c1N	none | HPGD inh conf inactive
Cc1ccc(NCCC(=O)c2cccc([N+](=O)[O-])c2)c(C)c1	ALDH1A1 inh-1 0.13µM, PNC assembly inh -84 | ALDH1A1 inh-2 0.4µM
CCCCNC(=O)c1onc(CSc2ccccc2)c1C(=O)O	none
CC(=O)NC1C(=O)N(CC(C)C)c2ccccc21 (stereo not drawn)	ALDH1A1 inh-1 0.04µM | ALDH1A1 inh-2 1µM
COc1ccccc1CN(CC(=O)NCc1ccc2c(c1)OCO2)C(=O)c1ccc2c(c1)OCCO2	ALDH1A1 inh-1 0.079µM | ALDH1A1 inh-2 0.045µM
COCC(=O)N1CCC2(CCN(Cc3ccncc3)CC2)CC1	ALDH1A1 inh-1 inconclusive, HTT ATP protect inconclusive (no result: HttQ103 aggreg, PNC assembly inh)
Cc1ccc(NS(=O)(=O)c2cc(C(=O)N3CCc4ccccc4C3)ccc2Cl)cc1	none | HPGD inh conf inactive
S=C(NC1CCCCC1)N1CCN(C2CCCCC2)CC1	none (no result: PNC assembly inh, HPGD inh)
CC1=C(C(=O)OCC(C)C)C(c2cccs2)NC(=S)N1 (stereo not drawn)	ALDH1A1 inh-1 0.13µM, PNC assembly inh inconclusive (no result: GoLoco inh red, HPGD inh) | ALDH1A1 inh-2 0.25µM
Cc1ccc2nc(-c3ccc(-c4ccccn4)s3)cn2c1	none (no result: ALDH1A1 inh-1, PNC assembly inh, HPGD inh)
COCC(=O)N1CCC2(CC1)CN(C(c1ccccc1)c1ccccc1)C2	none (no result: HttQ103 aggreg, PNC assembly inh)
O=C(N[C@@H](Cc1ccccc1)C(=O)CCl)OCc1ccccc1	ALDH1A1 inh-1 0.35µM, HPGD inh 11µM (no result: HttQ103 aggreg, PNC assembly inh) | ALDH1A1 inh-2 0.25µM
Cc1cccc(NC(=S)NNC(=O)c2csc3c2CCCC3)c1	ALDH1A1 inh-1 inconclusive, HttQ103 aggreg inconclusive
CC1CCN(c2c(NCC3CCC(C(=O)NCCc4ccccc4)CC3)c(=O)c2=O)CC1 (stereo not drawn)	PNC assembly inh inconclusive, HPGD inh 6.3µM (no result: HTT ATP protect) | HPGD inh conf 6.3µM
CC1(C)Cc2nc3sc4c(SCC(=O)O)ncnc4c3cc2CO1	none (no result: ALDH1A1 inh-1, PNC assembly inh, HPGD inh)
COc1cccc(O)c1O	ALDH1A1 inh-1 0.45µM, HPGD inh 16µM (no result: HttQ103 aggreg, HTT ATP protect, PNC assembly inh) | ALDH1A1 inh-2 1.6µM
COc1ccccc1-c1cc(C(F)(F)F)n2ncc(S(=O)(=O)c3ccccc3)c2n1	ALDH1A1 inh-1 inconclusive, HPGD inh inconclusive
O=C(NCCc1ccc(Cl)cc1)C1CCC(CNc2c(N3CCCCC3)c(=O)c2=O)CC1 (stereo not drawn)	none (no result: HTT ATP protect) | HPGD inh conf 18µM
COC(=O)c1n[nH]c2ccccc12	PNC assembly inh inconclusive

High-throughput results from PubChem BioAssay.
